We go through 24 compounds from PubChem BioAssay (NCATS).

Records with an inconclusive call do not appear. Where a call stands in place of a potency, no number is given. The source made the active and inactive calls. Calls come from the whole dose curve; as a rule, active = well fitted inhibition curve with a large enough effect; inconclusive = small, poorly fitted or top-dose-only effect; inactive = flat fitted curve, though single readings scatter.
Potency is the fitted concentration of half-maximal effect.

One experiment has as its system CP201. Description: qHTS profiling for inhibitors of Plasmodium falciparum proliferation (AID 504749). Note: nearly all actives have a fitted effect of over 60% in size. To be noted: P. falciparum in erythrocytes, SYBR Green DNA, 72 h; series mostly up to 28.7 µM. The gist of the method:
(§1)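 In a 72 h erythrocytic culture (37 C, humidified, 5% CO2) at 2.5% hematocrit and 0.3% starting parasitemia, compounds were tested; SYBR Green I in detergent lysis buffer stained parasite DNA overnight.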
(In general: Quantitative high-throughput screening tests each substance at several concentrations.)
As to `CC(C)(Cc1c[nH]c2ccccc12)NCC(O)COc1ccccc1C#N` (stereo not drawn), the Potency result is “inactive”. Still for that read-out and setting: to `CC1=C(C(=O)O)N2C(=O)[C@@H](NC(=O)[C@H](N)c3ccccc3)[C@H]2SC1` belongs “inactive”; to `O=C(CN1CCN(Cc2ccc3c(c2)OCO3)CC1)N1c2ccccc2Sc2ccccc21`, “inactive”. Still for that read-out and setting: to `COc1ccc(C(=O)c2ccccc2O)c(O)c1` belongs “inactive”; to `COc1cc(N)c(Cl)cc1C(=O)NC1CCN(Cc2ccccc2)CC1`, “inactive”. For `Cc1cc(CC(=O)O)c(C)n1-c1ccc(Cl)cc1`, the Potency result was “inactive”. For `O=C(NC1CCN(CCc2c[nH]c3ccccc23)CC1)c1ccccc1`, the Potency entry was “inactive”. `CC(C)(C)CC(C)(C)c1ccc(O)c(-n2nc3ccccc3n2)c1`: the Potency result is “inactive”. With `O=[N+]([O-])c1cccc(S(=O)(=O)NCCNS(=O)(=O)c2cccc([N+](=O)[O-])c2)c1`, the Potency result is “inactive”. Same read-out and setting: to `C[N+]1(C)CCC(=C(c2ccccc2)c2ccccc2)CC1` belongs “inactive”; to `CC[N+](C)(CC)CCOC(=O)C(O)(c1ccccc1)C1CCCCC1` (stereo not drawn), “inactive”; to `Oc1c(Cl)cc(Cl)c(Cl)c1Cc1c(O)c(Cl)cc(Cl)c1Cl`, 10.7 µM (active). Take `CCNC(=O)/C=C/c1cccc(Br)c1`: the Potency result is “inactive”. In the case of `CCCCCCCCCCCCOCCOCCOCCOCCOCCOCCOCCOCCOCCO`, the Potency entry is “inactive”. With `CN1CCN(c2c(F)cc3c(=O)c(C(=O)O)cn4c3c2SCC4)CC1`, the Potency result is “inactive”.

Take `Cn1c(=O)c2[nH]c(Br)nc2n(C)c1=O`: the Potency entry was “inactive”. Still for that read-out and setting: to `CO[C@]12C[C@@H](COC(=O)c3cncc(Br)c3)CN(C)[C@@H]1Cc1cn(C)c3cccc2c13` belongs “inactive”; to `CC(C)(C)NC[C@H](O)COc1nsnc1N1CCOCC1`, “inactive”; to `OC(C#CCN1CCCC1)(c1ccccc1)c1ccccc1`, “inactive”. Take `CN(CCCN1c2ccccc2CCc2ccccc21)CC(=O)c1ccc(Cl)cc1`: the Potency result is “inactive”.

With `Cc1cc2c(OCC(CNC(C)(C)C)OC(=O)c3ccccc3)cccc2[nH]1` (stereo not drawn), the Potency result is “inactive”. Consider `CC(C)[N+](C)(C)CC(O)COc1cccc2ccccc12` (stereo not drawn), for which the Potency entry was “inactive”. As for `CN1CCC[C@@H]1CCO[C@](C)(c1ccccc1)c1ccc(Cl)cc1`, the Potency result was “inactive”.

For a further experiment, the system named is CP203. Described as above. Particulars: P. falciparum in erythrocytes, SYBR Green DNA, 72 h; series mostly up to 28.7 µM. The gist of the method: as §1
On to `CCCN(CCc1cccs1)[C@H]1CCc2c(O)cccc2C1`, for which the Potency was 6.75 µM (active). `CC1=C(C(=O)O)N2C(=O)[C@@H](NC(=O)[C@H](N)c3ccccc3)[C@H]2SC1`: the Potency result is “inactive”.

As to `COc1ccc(C(=O)c2ccccc2O)c(O)c1`, the Potency result was “inactive”. `COc1cc(N)c(Cl)cc1C(=O)NC1CCN(Cc2ccccc2)CC1`: the Potency entry is “inactive”.

For `Cc1cc(CC(=O)O)c(C)n1-c1ccc(Cl)cc1`, the Potency entry is “inactive”. Take `CC(C)(C)CC(C)(C)c1ccc(O)c(-n2nc3ccccc3n2)c1`: the Potency result was “inactive”. On to `C[N+]1(C)CCC(=C(c2ccccc2)c2ccccc2)CC1`, for which the Potency result was “inactive”.

With `CC[N+](C)(CC)CCOC(=O)C(O)(c1ccccc1)C1CCCCC1` (stereo not drawn), the Potency entry was “inactive”. The same measure, in the same setting: to `Oc1c(Cl)cc(Cl)c(Cl)c1Cc1c(O)c(Cl)cc(Cl)c1Cl` belongs 7.57 µM (active); to `CCNC(=O)/C=C/c1cccc(Br)c1`, “inactive”. As to `CCCCCCCCCCCCOCCOCCOCCOCCOCCOCCOCCOCCOCCO`, the Potency entry was “inactive”. Consider `CN1CCN(c2c(F)cc3c(=O)c(C(=O)O)cn4c3c2SCC4)CC1`, for which the Potency result is “inactive”. Same read-out and setting: then `Cn1c(=O)c2[nH]c(Br)nc2n(C)c1=O`, with “inactive”; and `OC(C#CCN1CCCC1)(c1ccccc1)c1ccccc1`, with 15.1 µM (active).

Turning to `CC(C)[N+](C)(C)CC(O)COc1cccc2ccccc12` (stereo not drawn), the Potency result was “inactive”.
